Rab9 prom act: Rab9 promoter activation | hit rate 2.8% among 320,000 | Huh7 Rab9 promoter-luciferase reporter, luminescence, 24 h | Potency, µM (series often up to 9.22 µM), without a hit: at the highest dose activation, negative = inhibition, most hits filed as activators; also: % of control where 0% means no effect; nearly all actives have a fitted effect of over 60% in size
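Measured in stably transfected Huh7 cells bearing a Rab9 promoter–luciferase construct: 24 h compound treatment at 37 °C, followed by luminescence detection.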
SMN2 splice up: enhancers of SMN2 splice variant expression; hit rate 2.8% among 210,000; HEK293 SMN2-luciferase splicing reporter, luminescence, 30-36 h; AID 1458; Potency, µM (top dose mostly 46.1 µM), for the others: at the highest dose activity change, positive = activation, usual class: activators; also: % of control where 0% means no effect; nearly all actives have a fitted effect of over 55% in size
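HEK293 cells carry an SMN2 minigene-luciferase reporter in which exon 7 inclusion puts luciferase in frame. Cells were seeded at 2000 cells/well, attached for 10-12 hours, then exposed to compounds for 30-36 hours at 37C before ONE-Glo luminescence.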
FLuc modulator: inhibits or activates purified firefly luciferase, miR-21 counter-screen; Potency, µM (series often up to 57.5 µM), for the others: at the top dose activity change, negative = inhibition, usual class: inhibitors; hit rate 6.9% among 360,000; purified FLuc, Km substrates, luminescence inhibition; P08659;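 also: plate controls were vehicle for no effect and reference inhibitor for full effect; nearly all actives have a fitted effect of over 55% in size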
Target sequence (P08659 whole entry, looked up): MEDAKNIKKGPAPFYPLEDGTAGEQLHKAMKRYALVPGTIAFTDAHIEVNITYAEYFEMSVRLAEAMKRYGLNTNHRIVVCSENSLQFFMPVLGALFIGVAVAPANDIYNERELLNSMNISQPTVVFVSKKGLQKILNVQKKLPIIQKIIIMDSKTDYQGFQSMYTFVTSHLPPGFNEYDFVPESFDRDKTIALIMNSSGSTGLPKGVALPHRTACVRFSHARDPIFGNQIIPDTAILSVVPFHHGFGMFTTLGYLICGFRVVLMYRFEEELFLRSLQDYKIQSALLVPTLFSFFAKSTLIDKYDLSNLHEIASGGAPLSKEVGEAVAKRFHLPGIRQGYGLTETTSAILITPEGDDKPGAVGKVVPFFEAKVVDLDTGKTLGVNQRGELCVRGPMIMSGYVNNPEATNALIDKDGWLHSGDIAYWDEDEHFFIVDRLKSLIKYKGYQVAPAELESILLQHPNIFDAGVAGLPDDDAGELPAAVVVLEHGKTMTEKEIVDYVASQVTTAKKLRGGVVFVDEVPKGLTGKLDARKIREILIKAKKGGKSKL
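Purified P. pyralis luciferase, 10 nM final, with Km-level 10 uM D-luciferin and 10 uM ATP in 50 mM Tris acetate pH 7.5, 10 mM Mg acetate, 0.01% Tween-20, 0.05% BSA; 6-point qHTS titration about 60 µM downward; luminescence read.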
ELG1 genotoxic: genotoxicity induction in ELG1-luciferase HEK293T cells | hit rate 1.3% among 330,000 | HEK293T ELG1-luciferase reporter, luminescence, 16 h | Potency, µM (highest dose often 46 µM), for inactives: at the top dose activity change, positive = activation, actives largely listed as activators | AID 504466; also: % of control where 0% means no effect; nearly all actives have a fitted effect of over 60% in size
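HEK293T cells expressing luciferase-tagged ELG1 were exposed to compound or DMSO vehicle for 16 hr at 37 °C and 5% CO2. Luciferase activity was then measured with ONE-Glo after 30 min at room temperature.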
NPC1 promoter act: activates the NPC1 promoter | Huh7 NPC1 promoter luciferase reporter, 24 h | Potency, µM (doses to about 9.22 µM), for inactives: at the top dose activation, actives largely listed as activators | hit rate 2.4% among 320,000; also: % of control where 0% means no effect; nearly all actives have a fitted effect of over 60% in size
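Luciferase expression driven by the NPC1 promoter was measured in stably transfected Huh7 cells after a 24 h compound incubation, using a luciferase reagent and a luminescence read.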
Luc counter: Kinase-Glo luciferase inhibition (counter-screen) | Q27757 | Kinase-Glo luciferase, ATP luminescence, 8 min | Potency, µM (series often up to 38.3 µM), inactives show at the top dose activity change, negative = inhibition, most hits filed as inhibitors | hit rate 0.28% among 200,000; also: % is scaled to controls: 0 for no effect and ±100 for the full control effect; nearly all actives have a fitted effect of over 60% in size
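Light output from Kinase-Glo luciferase with luciferin and 10 uM ATP in 50 mM imidazole pH 7.2, KCl, MgCl2, Tween 20, BSA; compound pin-delivered, 8-min ambient incubation, then luminescence read.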
An asterisk follows results filed as active. Only some compounds are listed: those with a hit (about 7.5% of all), similar ones and a draw of the others. Calls follow the shape of the dose curve; as a rule, active = well fitted curve in the direction sought with a large enough effect; inconclusive = small, poorly fitted or top-dose-only effect, or another doubt; inactive = no such curve, though single readings can be large; an effect the other way counts as inactive or inconclusive. Potency is read from the fitted curve at half-maximal effect.

What do the screens show for `COc1cccc2sc3cc(C#Cc4ccccn4)ccc3c(=O)c12`?
ELG1 genotoxic: 8%

What do the screens show for `CCOc1ccc(Nc2oc(/C=C/c3cc(OC)c(OC)c(OC)c3)nc2C#N)cc1`?
SMN2 splice up: 24%; FLuc modulator: 1%

What do the screens show for `O=C(NC1CCCCC1)c1ccc(CSc2nc3ccncc3n2Cc2cccc(F)c2)cc1`?
SMN2 splice up: 17%; FLuc modulator: inconclusive

What do the screens show for `Cc1ccc(CCNC(=O)c2sc3ncccc3c2-n2c(C)ccc2C)cc1`?
FLuc modulator: -11%

Results for CN(C)S(=O)(=O)Nc1cc(F)cc(F)c1 ?
Rab9 prom act: -3%; SMN2 splice up: 7%; FLuc modulator: -3%; ELG1 genotoxic: -1%; NPC1 promoter act: -1%; Luc counter: -1%

What do the screens show for `Cc1cc(C)n(C(=O)CNC(=O)c2ccc(C(C)(C)C)cc2)n1`?
Rab9 prom act: 1%; FLuc modulator: 7.6µM*; ELG1 genotoxic: 10%; NPC1 promoter act: -2%

What do the screens show for `C=C(C)Cc1c(C)c(C#N)c2[nH]c3ccccc3n2c1=O`?
Rab9 prom act: 3%; FLuc modulator: -5%; ELG1 genotoxic: -7%; NPC1 promoter act: -3%

Results for COc1ccc2[nH]c(C(=O)N3CCN(Cc4ccccc4)CC3)cc2c1OC ?
Rab9 prom act: 4%; FLuc modulator: 15µM*; ELG1 genotoxic: 6%; NPC1 promoter act: 1%

What do the screens show for `CCOc1cc(-c2cc(C(=O)O)c3c(-c4ccccc4)[nH]nc3n2)ccc1O`?
SMN2 splice up: 5%; FLuc modulator: inconclusive

What do the screens show for `N=c1ccn2c(n1)OCC1C2O[C@@H](O)[C@H]1O` (stereo not given in full)?
SMN2 splice up: -27%; Luc counter: 1%

What do the screens show for `CCOC(=O)c1c(/N=C/N(C)C)sc(/C=N/Nc2ccccc2)c1-c1ccccc1Cl`?
Rab9 prom act: 2%; FLuc modulator: 12µM*; ELG1 genotoxic: -2%; NPC1 promoter act: -3%

How did CCOc1ccccc1NC(=O)CSc1nc2c(oc3ccccc32)c(=O)n1-c1ccc(C)c(C)c1 do in these assays?
SMN2 splice up: 3%; FLuc modulator: -1%

How did CC(=O)c1c(Nc2ccc3c(c2)OCCO3)oc(C)cc1=O do in these assays?
Rab9 prom act: -18%; SMN2 splice up: -6%; FLuc modulator: 27µM*; ELG1 genotoxic: inconclusive; NPC1 promoter act: -1%; Luc counter: -3%

What do the screens show for `Cc1csc2nc(COC(=O)c3ccccc3NC(=O)c3ccc(C(C)(C)C)cc3)cc(=O)n12`?
FLuc modulator: 2.7µM*

What do the screens show for `CCSc1nnc(NC(=O)c2cccnc2)s1`?
Rab9 prom act: 29%; SMN2 splice up: inconclusive; FLuc modulator: inconclusive; ELG1 genotoxic: inconclusive; NPC1 promoter act: inconclusive; Luc counter: -2%

What do the screens show for `O=c1ccnc(S/C=C/c2ccccc2)[nH]1`?
Rab9 prom act: 16%; SMN2 splice up: 16%; FLuc modulator: 19µM*; ELG1 genotoxic: 13%; NPC1 promoter act: inconclusive; Luc counter: -24%

How did COc1cc(OC)cc(C(=O)O/N=C(\N)c2cccc(C)c2)c1 do in these assays?
Rab9 prom act: inconclusive; FLuc modulator: 24µM*; ELG1 genotoxic: 0%; NPC1 promoter act: inconclusive

What do the screens show for `Cc1cc(OCC(=O)N(C)Cc2ccccc2)ccc1Br`?
Rab9 prom act: inconclusive; FLuc modulator: 17µM*; ELG1 genotoxic: 8%; NPC1 promoter act: inconclusive

What do the screens show for `Cc1ccc(C(=O)Nc2nc(=O)n(C(=O)CC(C)C)s2)cc1`?
Rab9 prom act: 2%; SMN2 splice up: 9%; FLuc modulator: inconclusive; ELG1 genotoxic: 0%; NPC1 promoter act: -1%; Luc counter: 5%

How did O=C(Nc1ccc2c(c1)OCCO2)c1ccc(Cl)cc1Cl do in these assays?
Rab9 prom act: 0.28µM*; FLuc modulator: 1.2µM*; ELG1 genotoxic: inconclusive; NPC1 promoter act: 0.45µM*

What do the screens show for `CCOC(=O)c1cnn(-c2ncnc3c2oc2ccccc23)c1N`?
Rab9 prom act: 1.1µM*; SMN2 splice up: 10µM*; FLuc modulator: 1.1µM*; ELG1 genotoxic: 1.6µM*; NPC1 promoter act: 1.3µM*; Luc counter: -5%

Results for Cc1cc(C(=O)CSc2ccc(Cl)cc2)cc(C)c1OC(=S)N(C)C ?
Rab9 prom act: inconclusive; SMN2 splice up: -9%; FLuc modulator: 9.5µM*; ELG1 genotoxic: inconclusive; NPC1 promoter act: 2.8µM*; Luc counter: 1%

Results for COc1ccccc1NC(=O)c1sc2nc3c(c(C(F)(F)F)c2c1N)CN(C(C)=O)CC3 ?
SMN2 splice up: -2%; FLuc modulator: 0%

What do the screens show for `CCCN1C(=O)C(=O)N(CC(=O)c2cc(C)n(C3CC3)c2C)C1=O`?
Rab9 prom act: 1.4µM*; FLuc modulator: inconclusive; ELG1 genotoxic: inconclusive; NPC1 promoter act: 2.8µM*

What do the screens show for `COc1ccc(-c2cc(O)cc(O)c2)cc1`?
Rab9 prom act: inconclusive; SMN2 splice up: inconclusive; FLuc modulator: 6.7µM*; ELG1 genotoxic: 6.5µM*; NPC1 promoter act: inconclusive; Luc counter: -4%

How did CCCCc1ccc(-n2nc3cc(C)c(NC(=O)c4ccc(C#N)cc4F)cc3n2)cc1 do in these assays?
SMN2 splice up: -5%; FLuc modulator: -2%

Results for CCc1nc(-c2cc3ccc(C)cc3[nH]c2=O)no1 ?
Rab9 prom act: inconclusive; SMN2 splice up: inconclusive; FLuc modulator: 15µM*; ELG1 genotoxic: inconclusive; NPC1 promoter act: 25%; Luc counter: -4%

What do the screens show for `CC(C)c1ccc(/C=N/NC(=O)C2CCCC2)cc1`?
Rab9 prom act: 2.5µM*; FLuc modulator: 12µM*; ELG1 genotoxic: 5.8µM*; NPC1 promoter act: 2µM*

How did O=C(NC(=S)Nc1ccc(N2CCOCC2)cc1)c1cccc(Cl)c1 do in these assays?
Rab9 prom act: 2%; SMN2 splice up: -8%; FLuc modulator: -10%; ELG1 genotoxic: -2%; NPC1 promoter act: 1%; Luc counter: 0%
